Hits are enriched below; roughly 10% of the tested compounds scored in any of these assays.
JMJD2A Tudor: inhibitors of human JMJD2A Tudor domain. 4.4% of 390,000 active. AlphaScreen JMJD2A-Tudor / H3K4me3 peptide binding. O75164. Potency, µM (series often up to 114 µM), inactives show at the highest dose activity change, negative = inhibition, actives largely listed as inhibitors; note: % is set by controls: 0 for no effect and ±100 for the full control effect; nearly all actives have a fitted effect of over 50% in size
GLS inh: blocks human kidney-isoform glutaminase activity; O94925; GLS enzymatic activity, qHTS titration; Potency, µM (titrated, usually from 45.5 µM), inactives show top-dose activity change, negative = inhibition, hits mostly inhibitors; 0.21% of 410,000 active; note: % is set by controls: 0 for no effect and ±100 for the full control effect
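hKGA in 45 mM KH2PO4 pH 8.2, 0.02% Tween-20 with pin-transferred compounds; 1 mM L-glutamine (stock) plus glutamate oxidase/HRP/Amplex Red coupling added. Fluorescence read initially and after 30 min at RT.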
BAZ2B inh: blocks human BAZ2B | Q9UIF8 | 4.4% of 360,000 active | AlphaScreen BAZ2B-H3K14Ac peptide displacement | AID 504333 | Potency, µM (highest dose often 114 µM), for inactives: top-dose activity change, negative = inhibition, actives largely listed as inhibitors; note: % is set by controls: 0 for no effect and ±100 for the full control effect; nearly all actives have a fitted effect of over 60% in size
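Complex of BAZ2B and biotin-H3K14Ac (50 nM apiece) forms over 30 min at RT, then faces library compounds up to 110 uM for another 30 min; AlphaScreen beads added, 20 min dark incubation, luminescence read.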
HP1b chromo inh: HP1-beta chromodomain-methylated histone interaction inhibition | AID 540317 | Potency, µM (top dose mostly 114 µM), for inactives: at the top dose activity change, negative = inhibition, hits mostly inhibitors | 0.56% of 390,000 active | AlphaScreen HP1-beta / biotin-H3K9me3 peptide binding | P83916; note: nearly all actives have a fitted effect of over 70% in size
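HP1-beta protein (50 nM final) preincubated 30 min at room temperature with biotinylated H3(1-18)K9me3 peptide (50 nM) in PBS pH 7.4, 0.01% Tween-20, then compound added for 30 min. AlphaScreen streptavidin donor/nickel chelate acceptor beads (10 ug/mL final), 30 min dark, luminescence read.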
G9a block: inhibitors of human histone lysine methyltransferase G9a | Q96KQ7 | G9a H3K9 monomethylation, AlphaScreen, 2 h | Potency, µM (series often up to 102 µM), for the others: at the top dose activity, negative = inhibition, usual class: inhibitors | 8.8% of 350,000 active; note: % is set by controls: 0 for no effect and ±100 for the full control effect; nearly all actives have a fitted effect of over 75% in size
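Quantitative HTS format: methyltransferase activity on a biotin-tagged H3K9 peptide is measured by AlphaScreen, using a rabbit anti-monomethyl-H3K9 antibody with streptavidin donor and anti-IgG acceptor beads. Final levels are 20 nM enzyme, 500 nM peptide, 20 uM SAM; 2 h RT.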
Active calls of the source: *; ? = inconclusive; nt = no result shown; ! = not confirmed by another sample; [ ] = another dose, or the depositor's remark. Calls come from the whole dose curve; as a rule, active = well fitted curve in the direction sought with a large enough effect; inconclusive = small, poorly fitted or top-dose-only effect, or another doubt; inactive = no such curve, though single readings can be large; an effect the other way counts as inactive or inconclusive. Potency is the fitted concentration of half-maximal effect.

SMILES	JMJD2A Tudor	GLS inh	BAZ2B inh	HP1b chromo inh	G9a block
O=[N+]([O-])c1ccc(Oc2cc(NC3CCCCCCC3)c([N+](=O)[O-])cc2[N+](=O)[O-])cc1	?	-13.8%	?	-3.3%	39.8µM*
COc1ccc2[nH]c(=S)[nH]c2c1	56.2µM*	-3.2%	9.6%	15.9%	4.47µM*
Cc1ccc(S(=O)(=O)NC(=O)NN2CC3CCCC3C2)cc1 (centres undefined)	89.1µM*	39.1%	?	72.7%	6.9%[2.33 µM]
COc1cc(C(=O)NCC2CCCO2)ccc1OCc1ccc(Cl)cc1Cl (centres undefined)	-10.2%	-0.8%	10.3%	4.0%	7.4%[12.7 µM]
CCCC(=O)Nc1nnc2n1CCS2	79.4µM*	-10.9%	-10.6%	-2.5%[57 µM]	?
O=C(Cc1cccs1)N=Nc1c(O)[nH]c2ccc(Br)cc12	?	2.9%	?	-10.4%	?
CCCC(=O)N/N=C1\CS(=O)(=O)N(C)c2ccsc21	-9.2%	0.0%	-38.9%	4.1%	-13.9%
O=C(/C=C/c1cccnc1)c1ccc([N+](=O)[O-])cc1	?	10.9%	-18.1%	-17.2%	12.6µM*
CC(Sc1nc(-c2ccccc2)cc(C(F)(F)F)n1)C(=O)Nc1sc2c(c1C(N)=O)CCC2 (centres undefined)	-19.9%[57.1 µM]	6.8%	-33.8%	44.2%	?
Cc1ccc2nc(-c3ccco3)c(Nc3ccc4c(c3)OCCO4)n2c1	-9.6%	-13.3%	-13.4%	40.8%	?
COCCn1c(SCC(=O)NCC2CCCO2)nc2c(c1=O)SCC2 (centres undefined)	89.1µM*	-0.6%	-19.3%	26.8%	25.0%
C=CCc1cc(OC)ccc1OCCON1C(=O)CCC1=O	-23.3%[11.4 µM]	-7.8%	?	-8.8%	7.8%[59 µM]
Cc1cc(Nc2ccccc2)n(-c2ccc(Br)cc2)n1	6.3%	9.1%	7.7%	16.6%	50.1µM*
O=C(O)CSc1cccc2cccnc12	8.2%	-1.7%	?	8.7%	14.1µM*!
Cc1ccc(C)c(C2=NNC(=NCc3ccccc3)SC2)c1	-33.7%	-5.9%	-33.3%	-1.9%	35.5µM*
Cc1cc2[nH]c(=O)c(=O)[nH]c2cc1S(=O)(=O)NCc1ccc(F)cc1	-17.8%	3.0%	20.6%	31.2%	24.4%[59 µM]
COc1cccc(-c2cc(C(=O)N3CCCCC3C)no2)c1 (centres undefined)	-1.4%	-1.1%	2.2%	37.5%	17.8%[59 µM]
COC(=O)c1ccc(N2CCOCC2)c(NC(=O)Nc2cccc(OC)c2)c1	-8.3%	-11.5%	4.7%	-1.6%	44.7µM*
COc1cccc(CN(C)C(=O)c2cc(-c3cccs3)nc3ccccc23)c1	23.6%	-3.9%	7.4%	53.4%	114.3%
O=C(CCCn1c(=O)[nH]c2cc(Cl)ccc2c1=O)NCCCN1CCCC1	4.5%	-4.0%	3.7%	24.5%	-12.1%
Cc1nn2c(-c3ccc(Cl)cc3)ccnc2c1-c1ccccc1	1.6%[57.1 µM]	-2.6%	6.9%	30.4%	-42.0%[12.7 µM]
CC(=O)Nc1ccc(SCCCC(=O)c2ccccc2)cc1	-18.7%	2.7%	-20.3%	24.5%	44.7µM*
O=C(O)c1ccc(Cl)c(S(=O)(=O)N(Cc2ccccc2)c2ccccc2Cl)c1	-18.4%	-0.4%	-20.0%	20.4%	?
Fc1ccc(C2c3[nH]c4ccccc4c3CCN2CCCn2cccn2)cc1 (centres undefined)	?	-1.2%	39.8µM*	-18.4%	4.8%[59 µM]
O=S1(=O)N=C(Oc2ccccc2Cl)c2ccccc21	112µM*	nt	nt	nt	nt
SMILES	JMJD2A Tudor	GLS inh	BAZ2B inh	HP1b chromo inh	G9a block
Cc1c(C#N)c(O)[nH]c(=O)c1N=Nc1ccc(Br)cc1C(=O)O	?	-0.4%	?	-4.9%[57 µM]	44.7µM*
Cc1c(NC(=O)c2c(NC(=O)CNC3CC3)sc3c2CCCC3)c(=O)n(-c2ccccc2)n1C	56.2µM*	12.8%	?	0.2%	?
O=c1[nH]c2c(c(=O)[nH]1)CCCCCC2	0.7%	-5.6%	nt	42.0%	nt
COc1ccc(CNC(=O)C/C(C)=N/NC(=O)Cc2ccc(OC)c(OC)c2)cc1	5.2%	-0.2%	-0.1%	22.7%	17.6%[59 µM]
CCOc1ccc(C(=O)c2oc3ccccc3c2NC(=O)Cc2coc3ccc(CC)cc23)cc1	39.6%	-6.9%	4.8%	79.7%	15.4%[59 µM]
N/C(=N\N=C/c1ccc(F)cc1)N/N=C\c1ccc(F)cc1	?	3.3%	?	-8.1%	50.1µM*
Cc1ccc(CC(=O)Nc2ccncc2)cc1	-22.9%	-0.2%	14.8%	46.2%	50.1µM*
CC(C)NCC(O)COc1ccc(CCOCC2CC2)cc1 (centres undefined)	-14.4%	0.8%	-1.3%	17.3%	35.5µM*!
COc1ccc(CN2CCN(C(=O)c3ccccc3F)CC2)c(OC)c1OC	1.78µM*	-3.7%	nt	?	nt
C#CCOCCOCCOCCNc1nc(N2CCN(C(=O)CCCCCCCCCCNC(=O)Cn3cc(C[C@@H](C)O)nn3)CC2)nc(N2CCN(C(=O)CCCCCCCCCCNC(=O)[C@H](CCCCN)n3cc(C[C@@H](C)CC)nn3)CC2)n1	79.4µM*	?	?	?	-49.1%[12.7 µM]
CC1(C(=O)NS(=O)(=O)c2ccc(Cl)cc2)CCN1C(=O)C1CC1 (centres undefined)	nt	6.8%	nt	nt	nt
O=C(N/N=C/c1ccc(N2CCOCC2)s1)c1ccccc1Cl	?	46.7%	-33.9%	-21.6%	?
COc1ccc(C=C(c2ccc(OC)cc2)c2ccc(OC)cc2)cc1	81.0%	-2.4%	15.5%	106.8%	35.9%[59 µM]
O=C(Nc1ccc(Oc2ccc(NC(=O)c3ccco3)c(NC(=O)c3ccco3)c2)cc1)c1ccco1	-22.6%	2.8%	-21.5%	5.01µM*	-14.0%[59 µM]
O=S(=O)(NC1=NCCCCC1)c1ccc2sc(NS(=O)(=O)c3ccc4ccccc4c3)nc2c1	-24.0%	11.9%	-27.7%	15.0%	nt
Cc1nc(SCC(=O)Nc2nc3ccccc3s2)c(C#N)c(C)c1C	3.0%	-2.8%	-1.3%	41.7%	10µM*
Cc1cc2[nH]c(=O)c3ccccc3n2n1	-4.7%	4.3%	10.1%	9.9%	0.5%[59 µM]
Cc1onc(-c2ccccc2)c1C(=O)Nc1ncc([N+](=O)[O-])s1	-14.8%	0.9%	-29.0%	-3.4%	44.7µM*
COCCNC(=S)N(C)[C@H]1C[C@H]2c3cc(Oc4ccccc4C)ccc3CCN2C(=O)[C@H]1[C@H](C)O	nt	17.4%	nt	nt	nt
O=C(c1cccc(F)c1)N1CCC2(CCCN(Cc3ccccc3)C2)CC1	nt	nt	nt	nt	3.3%[12.7 µM]
CCOC(=O)C1C(=O)NC(N2CCCCC2)=NC1c1ccccc1 (centres undefined)	-11.6%	nt	-4.2%	30.0%	-2.7%[12.7 µM]
